Results filed as inconclusive are left out. Unmarked numbers belong to inactive results. Calls of active or inactive are those of the source. Calls follow the shape of the dose curve; as a rule, active = well fitted inhibition curve with a large enough effect; inconclusive = small, poorly fitted or top-dose-only effect; inactive = no such curve, though single readings can be large or run the other way.
These compounds were tested against Protein phosphatase 1D (Homo sapiens) (UniProt O15297) (assay: RapidFire Mass Spectrometry qHTS Assay for Modulators of WT P53-Induced Phosphatase 1 (WIP1) (AID 1347424)). Details: WIP1 dephosphorylation of phosphopeptide, RapidFire MS; series mostly up to 63 µM; activity change, negative = inhibition: at the top concentration.
Excerpt: Assay Provider (PI): Nathan Coussens Ph. D.
National Center for Advancing Translational Sciences (NCATS), Rockville, MD
National Institute of Health (NIH), Bethesda, Maryland
WT P53-Induced Phosphatase 1 (WIP1) is a member of the magnesium-dependent serine/threonine protein phosphatase (PPM) family and is induced by P53 in response to DNA damage. In several human cancers, the WIP1 protein is overexpressed, which is generally associated with a worse prognosis. Although WIP1 is an attractive therapeutic target, no potent, selective, and bioactive small-molecule modulator with favorable pharmacokinetics has been reported. Phosphatase enzymes are among the most challenging targets for small molecules because of the difficulty of achieving both modulator selectivity and bioavailability. Another major obstacle has been the availability of robust and physiologically relevant phosphatase assays that are suitable for high-throughput screening.
Here, we describe two orthogonal biochemical WIP1 activity assays that utilize phosphopeptides from native WIP1 substrates. We optimized a RapidFire MS assay to quantify the enzymatically dephosphorylated peptide reaction product in a 384-well format. Additionally, a redshifted Rhodamine-PBP fluorescence assay was optimized in a 1,536-well format to enable real-time WIP1 activity measurements through the detection of the orthogonal reaction product, Pi. We validated these two optimized assays by quantitative high-throughput screening against the National Center for Advancing Translational Sciences (NCATS) Pharmaceutical Collection and used secondary assays to confirm and evaluate inhibitors identified in the primary screen.
SEQUENCE No. (e.g., 1, 2, 3, etc.); […] (e.g., Cells, Incubation, Reagent, etc.); VALUE; DESCRIPTION
1; Reagent; 50 uL; dispensed assay buffer: 0.1% formic acid in water (10 uL : 40 uL) solution in column 1
3; Library Compounds; 63 nL; library compounds in DMSO, columns 3-24
4; Control Compounds; 63 nL; DMSO in wells I-P, columns 1-2, GSK830371 (10 uM, final) in wells A-H, column 2
5; Time; 1 hr; incubation
6; Substrate; 2 uL; VEPPL-pS-QETFS (10 uM) in assay buffer, column 2-24
7; Time; 5 min; incubation
8; Reagent; 2 uL; 0.5% formic acid in water, columns 2-24
9; Reagent; 38 uL; VEPPL-S-QETF*S in 0.1% formic acid, columns 2-24
10; Detection; mass spec; RapidFire mass spectrometry
NOTES (numbers refer to sequence above)
1, 2, 6; dispensed reagent in White Nunc 384-well PP microplates (264573); assay buffer: 50 mM Tris-HCl pH 7.5, 30 mM MgCl2, 1 mM TCEP, 0.1 mM EGTA, 75 ug/mL BSA.
2, 6, 8, 9; Dispensed with BioRaptr (Beckman Coulter)
2, 6, 9; Final concentrations: 10 nM WIP1; 2 uM VEPPL-pS-QETFS; 1 uM VEFFL-S-QETF*S
3 & 4; Kalypsys Pintool transfer (Wako USA), Tip wash sequence: water, DMSO, methanol, 20 sec vacuum dry.
5 & 7; incubation at room temperature
10; RapidFire mass spectrometry read using the Agilent RapidFire 360 (Clausse, 2019)
Clausse V, et al. Physiologically relevant orthogonal assay for the discovery of small-molecule modulators of WIP1 […] in high-throughput screens. J Biol Chem. 2019, 294(46): 17654-17668. doi:10.1074/jbc.RA119.010201

Sequence of Protein phosphatase 1D (Homo sapiens) (O15297 whole entry, looked up): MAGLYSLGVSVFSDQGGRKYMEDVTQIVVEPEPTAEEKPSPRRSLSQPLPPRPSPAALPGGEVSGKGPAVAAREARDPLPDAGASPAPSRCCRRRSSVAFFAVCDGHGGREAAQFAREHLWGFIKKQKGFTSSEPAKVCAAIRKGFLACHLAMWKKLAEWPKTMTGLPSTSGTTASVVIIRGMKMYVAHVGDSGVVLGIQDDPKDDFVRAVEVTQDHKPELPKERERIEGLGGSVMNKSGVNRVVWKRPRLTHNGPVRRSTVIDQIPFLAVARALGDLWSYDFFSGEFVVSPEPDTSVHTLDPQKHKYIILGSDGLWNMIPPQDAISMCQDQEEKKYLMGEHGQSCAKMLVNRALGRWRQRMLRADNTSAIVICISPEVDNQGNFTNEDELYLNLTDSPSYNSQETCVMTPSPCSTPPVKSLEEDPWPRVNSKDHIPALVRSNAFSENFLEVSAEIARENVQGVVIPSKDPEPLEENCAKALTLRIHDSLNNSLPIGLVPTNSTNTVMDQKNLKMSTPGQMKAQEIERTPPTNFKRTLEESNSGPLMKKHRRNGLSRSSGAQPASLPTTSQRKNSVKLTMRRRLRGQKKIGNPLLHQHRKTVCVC

| Structure (SMILES) | activity change, negative = inhibition | Potency |
| --- | --- | --- |
| CCCNC(C)C(=O)Nc1ccccc1C (stereo not given) | 5.35% |  |
| CCN(CC)CCNC(=O)c1cc(S(C)(=O)=O)ccc1OC | 1.97% |  |
| CCN1CCC[C@H]1CNC(=O)c1c(O)c(Cl)cc(Cl)c1OC | 1.06% |  |
| CC(C(=O)O)c1ccc(CC2CCCC2=O)cc1 (stereo not given) | -7.86% |  |
| NC(=O)N1c2ccccc2C=Cc2ccccc21 | -1.4% |  |
| CCn1cc(C(=O)O)c(=O)c2cc3c(cc21)OCO3 | -5.84% [at 26.6 µM] |  |
| c1ccc2c(c1)CCCC2C1=NCCN1 (stereo not given) | -0.0345% |  |
| COc1cc(C(=O)OCCCN2CCCN(CCCOC(=O)c3cc(OC)c(OC)c(OC)c3)CC2)cc(OC)c1OC | 3.74% |  |
| CCCCNC(=O)NS(=O)(=O)c1ccc(C)cc1 | -6.68% |  |
| O=c1[nH]c(=O)n([C@H]2C[C@H](O)[C@@H](CO)O2)cc1Br | -1.93% |  |
| CN(C)CC[C@@H](c1ccc(Br)cc1)c1ccccn1 | -7.28% |  |
| CN1CCN(C2=Nc3ccccc3Oc3ccc(Cl)cc32)CC1 | 16.2% |  |
| COc1cc2c(cc1OC)-c1cc(=Nc3c(C)cc(C)cc3C)n(C)c(=O)n1CC2 | 37.8% |  |
| NC(=O)c1ncn([C@@H]2O[C@H](CO)[C@@H](O)[C@H]2O)c1O | -3.17% |  |
| C=CCc1ccccc1OCC(O)CNC(C)C (stereo not given) | 6.61% |  |
| NS(=O)(=O)c1cc2c(cc1Cl)NC(C1CC3C=CC1C3)NS2(=O)=O (stereo not given) | -13.2% |  |
| C[N+](C)(C)CCCCCCCCCC[N+](C)(C)C | 3.08% |  |
| CC(=O)OC(C)C[N+](C)(C)C (stereo not given) | -3.95% |  |
| CC1=C(C)C(=O)C(CCCCC#CCCCC#CCO)=C(C)C1=O | 47.8% |  |
| COC(=O)[C@H]1[C@H]2C[C@@H]3c4[nH]c5cc(OC)ccc5c4CCN3C[C@H]2C[C@@H](OC(=O)c2cc(OC)c(OC)c(OC)c2)[C@@H]1OC | 34% |  |

| Structure (SMILES) | activity change, negative = inhibition | Potency |
| --- | --- | --- |
| NC(=Nc1ccccc1)Nc1ccccc1 |  | inactive |
| COCCOC(=O)C1=C(C)NC(C)=C(C(=O)OC(C)C)C1c1cccc([N+](=O)[O-])c1 (stereo not given) | -13.7% |  |
| CCCOc1ccccc1-c1nc2n[nH]nc2c(=O)[nH]1 | 2.42% |  |
| COc1ccc(CN(CCN(C)C)c2ccccn2)cc1 | 1.92% |  |
| CC(=O)Nc1nnc(S(N)(=O)=O)s1 | 2.79% |  |
| CCN(CC)CCNC(=O)c1ccc(NC(C)=O)cc1 | -7.43% |  |
| COC(=O)C1=C(C)NC(C)=C(C(=O)OCCN(C)Cc2ccccc2)C1c1cccc([N+](=O)[O-])c1 (stereo not given) | 54.8% |  |
| CCOC(=O)C1=C(C)NC(C)=C(C(=O)OC)C1c1cccc([N+](=O)[O-])c1 (stereo not given) | 0.226% |  |
| OC(CCN1CCCCC1)(c1ccccc1)C1CCCCC1 (stereo not given) | 9.36% |  |
| COc1ccc2c(c1OC)C(=O)O[C@@H]2[C@H]1c2c(cc3c(c2OC)OCO3)CCN1C | -4.33% |  |
| CCCCCCCC/C=C\CCCCCCCC(=O)NCc1ccc(O)c(OC)c1 | 42.7% |  |
| CCN(Cc1ccncc1)C(=O)C(CO)c1ccccc1 (stereo not given) | -9.86% |  |
| CCCN(CCC)CCc1cccc2c1CC(=O)N2 | -2.93% |  |
| CN(C)CCOC(=O)COc1ccc(Cl)cc1 | 2.67% |  |
| CCc1cccc(N(C)C(N)=Nc2cccc3ccccc23)c1 | 6.54% |  |
| CC(C)NCC(O)c1cc(O)cc(O)c1 (stereo not given) | -4.46% |  |
| CCN(CC)CCOCCOC(=O)C1(c2ccccc2)CCCC1 | 14.1% |  |
| CN(C)CCN(Cc1cccs1)c1ccccn1 | 30% |  |
| COCCc1ccc(OCC(O)CNC(C)C)cc1 (stereo not given) | -4.86% |  |
| CCOC(=O)C1=C(C)NC(C)=C(C(=O)OC)C1c1cccc(Cl)c1Cl (stereo not given) | -8.45% |  |

Reference: PubChem BioAssay (NCATS)
